From PubChem BioAssay (NCATS)
Inconclusive results are not listed. Where a call stands in place of a potency, no number is given. Active and inactive are the calls of the source. The call rests on the fitted dose curve; in most records, active means well fitted inhibition curve with a large enough effect; inconclusive means small, poorly fitted or top-dose-only effect; inactive means flat fitted curve, though single readings scatter.

biological target: Calcium and integrin-binding protein 1 (Homo sapiens) (UniProt Q99828); test: Primary qHTS for Identification of Calcium Integrin Binding Protein 1 (CIB1) Competitor (AID 1508620); conditions: CIB1-GST / FITC-alphaIIb peptide fluorescence polarization; series mostly up to 114 µM;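 further: GST tagged CIB1 binding a fluorescein labelled alphaIIb integrin peptide tracer; top concentration of the series differs between compounds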
How it was run: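 Fluorescence polarization competition: CIB1-GST (1 uM final) preincubated with compound 15 min at room temperature, then FITC-labeled alphaIIb peptide (100 nM final) added for another 15 min. Polarization read at Ex 480/Em 540.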

Calcium and integrin-binding protein 1 (Homo sapiens), sequence (Q99828 whole entry, looked up): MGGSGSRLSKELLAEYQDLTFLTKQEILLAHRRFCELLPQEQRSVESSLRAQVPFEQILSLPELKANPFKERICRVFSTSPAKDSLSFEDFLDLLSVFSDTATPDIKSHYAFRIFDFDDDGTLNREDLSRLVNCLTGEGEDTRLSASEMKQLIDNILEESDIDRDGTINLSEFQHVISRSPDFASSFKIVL

Row | Compound | Potency
1 | N#Cc1ccc(C(=O)NCC(=O)OC(C(=O)Nc2cc(C(F)(F)F)ccc2Cl)c2ccccc2)cc1 (centres undefined) | inactive
2 | Cc1nc(CNc2ncnc3ccc(-c4oc(-c5ccccc5)nc4C)cc23)cs1 | inactive
3 | CCCCN1C(=O)c2ccccc2C1=O | inactive
4 | Cc1cc(NC(=O)Nc2nnc(-c3cccnc3)s2)ccc1F | inactive
5 | Clc1cccc(CSc2nc3ncc(Br)cc3[nH]2)c1 | inactive
6 | Brc1sc2c(c1-c1nc3ccccc3s1)CCNC2 | inactive
7 | O=C(Nc1cccc(C(=O)O)c1)Nc1nnc(-c2ccncc2)s1 | inactive
8 | Cc1ccc(OCCn2c(CCN(C)C(=O)C3CCCCC3)nc3ccccc32)cc1 | inactive
9 | CC(C)c1ccccc1-c1ncc(F)c(NCC2CCN(c3cccnc3)CC2)n1 | inactive
10 | Clc1ccc(CN(CCCNc2ncnc(NCCCc3cnc[nH]3)n2)c2ccc(Br)cn2)cc1Cl | inactive
11 | CCCC1CCN(C(=O)CC(c2ccc3c(c2)OCO3)c2c(O)cc(OC)cc2OC)C1 (centres undefined) | inactive
12 | CC(C)(C)OC(=O)N1CCN(c2ccc(NCc3cc(-c4ccc(C#N)cc4)co3)cc2)CC1 | inactive
13 | COc1cccc(-c2ccc3ncnc(NCc4ccc5c(c4)OCO5)c3c2)c1 | inactive
14 | NC(=O)C1CCN(c2nc(-c3ccc4occc(=O)c4c3)cs2)CC1 | inactive
15 | O=c1c2ccccc2nc2sc(Nc3cccc(N4CCNCC4)c3)nn12 | inactive
16 | Fc1cc(Nc2nc(-c3ccncc3)nc3ccccc23)ccc1N1CCCCC1 | inactive
17 | Cc1cc2c(s1)c1cnn(Cc3ccc(OC(F)F)cc3)c(=O)c1n2C | inactive
18 | O=C(Nc1cc(C(F)(F)F)ccc1Cl)[C@H](O)CCc1ccccc1 | inactive
19 | O=C(C1CCN(c2nc(-c3ccc(Br)cc3)cs2)CC1)N1CCOCC1 | inactive
20 | O=C(NCCc1nc2ccccc2n1CCOc1ccccc1[N+](=O)[O-])C1CCCCC1 | inactive

Row | Compound | Potency
21 | Cc1ccc2oc(NC3=NC4(CCCC4)C4=C(CCCC4=O)N3)nc2c1 | inactive
22 | FC(F)(F)c1cccc(-c2nc(NCc3ccc(-c4ccnc(C(F)(F)F)c4)cc3)c3ccccc3n2)c1 | inactive
23 | Fc1cc(Nc2nc(-c3ccncc3)nc3ccccc23)ccc1-c1cc(F)c(F)c(F)c1 | inactive
24 | Cc1ccc(C)c(SC2=NS(=O)(=O)c3ccccc32)c1 | inactive
25 | N=c1c2c(ccn1CCCCc1ccccc1)Oc1ccc3ccccc3c1C2c1ccccc1 (centres undefined) | inactive
26 | CC(C)(C)OC(=O)N1CCN(c2ccc(NCc3ccoc3-c3ccc(C#N)cc3)cc2)CC1 | inactive
27 | O=C(Nc1ccc2ccccc2c1)Nc1nnc(-c2ccccc2Cl)s1 | inactive
28 | O=c1c2ccc([N+](=O)[O-])cc2nc2sc(Nc3ccc4c(c3)CCC4)nn12 | inactive
29 | Cc1cnc(-c2ccccc2C(C)C)nc1NCC1CN(c2cccnc2)C1 | inactive
30 | CC(=O)Nc1ccc(S(=O)(=O)Nc2ccc(C)c(C)c2)cc1 | inactive
31 | CC(C)(C)OC(=O)NCC(=O)NNC(=O)C(C(=O)OCc1ccccc1)c1ccccc1 (centres undefined) | inactive
32 | Cc1ccnc(NC(=S)N2CCN(c3cccc(C(F)(F)F)c3)C2)c1 | inactive
33 | Cc1ccc(OCCn2c(CCNC(=O)C3CCCCCC3)nc3ccccc32)cc1 | inactive
34 | O=C(Nc1ccc(N2CCOCC2)nc1)c1cccs1 | inactive
35 | O=C1CCCC2=C1C(c1ccccc1Cl)N=C(c1ccccn1)N2 (centres undefined) | inactive
36 | CN(CC(=O)O)c1ncnc2ccc(-c3ccc4c(c3)OCO4)cc12 | inactive
37 | COc1ccc(N2C(=O)c3ccccc3S2(=O)=O)cc1 | inactive
38 | C/C(=C\c1ccsc1)C1Nc2cccc3cccc(c23)N1 | inactive
39 | CCOc1ccc(CCNC(=O)c2cc3sccc3[nH]2)cc1OCC | inactive
